Laboratory results: PubChem BioAssay (EPA / NIEHS)
Results filed as inconclusive are left out. Activity calls are given as the source filed them. How the source made its calls: active means hit-call score of the fitted dose curve at least 0.9, where 1 is the maximum; inconclusive means response in the unintended direction; inactive means score below 0.9.

Each molecule was assayed against rat Gamma-Aminobutyric Acid Type B Receptor (GABBR), Gabbr1 (gene 81657) (UniProt Q9Z0U4) (assay: NVS_GPCR_rGABBR: NovaScreen (NVS) G Protein-Coupled Receptor Assay for rat Gamma-Aminobutyric Acid Type B Receptor (GABBR) (AID 2283301)).
Outline: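 Rat cortical membrane preparation, competitive radioligand binding for 1 h with filtration and scintillation readout. Actives from duplicate single-point 25 uM screening proceeded to concentration series with 50 uM top concentration.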

Sequence of rat Gamma-Aminobutyric Acid Type B Receptor (GABBR), Gabbr1 (gene 81657) (Q9Z0U4 whole entry, looked up): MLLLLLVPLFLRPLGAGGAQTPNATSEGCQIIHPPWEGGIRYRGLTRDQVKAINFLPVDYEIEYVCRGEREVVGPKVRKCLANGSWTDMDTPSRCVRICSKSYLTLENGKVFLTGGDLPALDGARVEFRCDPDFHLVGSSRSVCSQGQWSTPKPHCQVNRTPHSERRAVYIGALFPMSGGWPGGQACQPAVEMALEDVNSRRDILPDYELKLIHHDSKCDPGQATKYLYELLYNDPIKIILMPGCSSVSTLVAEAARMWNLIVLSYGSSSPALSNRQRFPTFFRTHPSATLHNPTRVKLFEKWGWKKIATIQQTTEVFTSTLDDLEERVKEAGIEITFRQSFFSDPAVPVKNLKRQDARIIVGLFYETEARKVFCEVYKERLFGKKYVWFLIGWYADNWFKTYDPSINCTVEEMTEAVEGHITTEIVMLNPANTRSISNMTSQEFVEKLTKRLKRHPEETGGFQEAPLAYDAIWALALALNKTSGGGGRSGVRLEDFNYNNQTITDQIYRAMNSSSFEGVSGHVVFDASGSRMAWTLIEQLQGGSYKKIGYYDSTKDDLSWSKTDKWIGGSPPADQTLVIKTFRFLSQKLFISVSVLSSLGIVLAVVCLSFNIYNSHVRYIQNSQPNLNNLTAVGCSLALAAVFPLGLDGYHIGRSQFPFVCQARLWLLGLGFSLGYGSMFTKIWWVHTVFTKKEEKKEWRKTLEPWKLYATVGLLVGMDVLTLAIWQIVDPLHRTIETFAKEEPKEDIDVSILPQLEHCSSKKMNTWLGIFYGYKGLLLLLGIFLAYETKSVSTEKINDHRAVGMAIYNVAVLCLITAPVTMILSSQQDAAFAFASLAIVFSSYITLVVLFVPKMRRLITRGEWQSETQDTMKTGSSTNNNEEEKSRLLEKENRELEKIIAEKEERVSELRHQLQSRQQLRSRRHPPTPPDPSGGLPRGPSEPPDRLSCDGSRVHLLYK

SMILES	outcome
c1ccc(C(O[C@@H]2CCCN(CCc3ccc4c(c3)OCO4)C2)c2ccccc2)cc1	inactive
CCCCCCCCCC	inactive
NC(=O)N1c2ccccc2C=Cc2ccccc21	inactive
O=c1[nH]cnc2c1ncn2[C@H]1CC[C@@H](CO)O1	inactive
CCCC(CCC)C(=O)O	inactive

Each molecule was assayed against Adra2b (gene 24174) (UniProt P19328) (assay: NVS_GPCR_rmAdra2B: NovaScreen (NVS) G Protein-Coupled Receptor Assay for hybird cells Adrenergic, Alpha 2B Receptor (Adra2B) (AID 2283306)).
Procedure: (§1) NVS_GPCR_rmAdra2B is a biochemical, single-readout assay that uses extracted gene-proteins from neuroglioma/blastoma hybrid cells in a tissue-based cell-free assay. Measurements were taken 1 hour after chemical dosing in a 48-well plate.NVS_GPCR_rmAdra2B is one of one assay component(s) measured or calculated from the NVS_GPCR_rmAdra2B assay. It is designed to make measurements of radioligand binding, a form of binding reporter, as detected with scintillation counting signals by Filter-based radiodetection technology.Data from the assay component NVS_GPCR_rmAdra2B was analyzed into 1 assay endpoint. This assay endpoint, NVS_GPCR_rmAdra2B, was analyzed in the positive analysis fitting direction relative to DMSO as the negative control and baseline of activity. Using a type of binding reporter, loss-of-signal activity can be used to understand changes in the binding as they relate to the gene Adra2b. Furthermore, this assay endpoint can be referred to as a primary readout, because the performed assay has only produced 1 assay endpoint. To generalize the intended target to other relatable targets, this assay endpoint is annotated to the gpcr intended target family, where the subfamily is rhodopsin-like receptor.
(§2) Binding assays used specific radioligands (tritiated, iodinated) with non-radioactive competitive displacement ligands in agonist or antagonist protocols (as indicated) and various reference compounds and inhibitors to titrate specific binding to receptors and transporters. Most enzyme assays (CYPs, kinases, phosphatases, proteases, HDACs) used recombinant protein and specific substrates (fluorescence mostly, some colorimetric and radioactive) and inhibitors, followed by a biochemical separation of substrate and product. All assays for the biochemical HTS were initially run in duplicate at a single concentration (10 uM for CYP450 assays and 25 uM for all others). […] Each assay was run with positive and negative controls, and concurrent controls on every plate. The follow-up (secondary) screen tested active chemical-pairs in concentration series, as well as a few additional assays not tested in the primary screen, some selected negative inactives, and several cases re-run in the concentration series for confirmatory purposes.

Sequence of Adra2b (gene 24174) (P19328 whole entry, looked up): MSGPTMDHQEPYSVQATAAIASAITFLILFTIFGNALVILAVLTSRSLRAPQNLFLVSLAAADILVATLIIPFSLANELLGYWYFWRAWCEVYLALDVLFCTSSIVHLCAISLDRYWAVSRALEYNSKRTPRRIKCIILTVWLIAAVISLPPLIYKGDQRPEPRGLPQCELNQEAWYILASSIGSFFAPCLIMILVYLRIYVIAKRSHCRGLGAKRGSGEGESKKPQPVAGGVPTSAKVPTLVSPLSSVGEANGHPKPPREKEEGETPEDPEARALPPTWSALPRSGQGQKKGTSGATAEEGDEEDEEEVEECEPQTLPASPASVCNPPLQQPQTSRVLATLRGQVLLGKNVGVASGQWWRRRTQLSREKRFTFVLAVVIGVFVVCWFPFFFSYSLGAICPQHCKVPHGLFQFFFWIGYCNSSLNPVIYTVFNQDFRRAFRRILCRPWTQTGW

SMILES	AC50	outcome
c1ccc(C(O[C@@H]2CCCN(CCc3ccc4c(c3)OCO4)C2)c2ccccc2)cc1	7.75 µM (active)	–
CCCCCCCC/C=C\CCCCCCCC(=O)OC[C@@H](O)[C@H]1OC[C@H](O)[C@H]1O	–	inactive
CCCCCCCCCC	–	inactive
Cc1nccn1-c1ccc(Sc2cccc(C3(C(N)=O)CCOCC3)c2)cc1	8.46 µM (active)	–
O=C(O)c1ccc2c(c1)nc(C(=O)NC1CCN(C3CC3)CC1)n2Cc1cc(-c2ccc(Cl)s2)on1	0.395 µM (active)	–
COc1cc(C(C)C)c2c(c1)S(=O)(=O)N(COc1cc(=O)n3cccc(OCCN4CCCCC4)c3n1)C2=O	2.98 µM (active)	–
CCCCCCCCN(C)C	–	inactive

What follows are molecules tested against rat Neurokinin-1 Receptor (NK1), Tacr1 (gene 24807) (UniProt P14600) (assay: NVS_GPCR_rNK1: NovaScreen (NVS) G Protein-Coupled Receptor Assay for rat Neurokinin-1 Receptor (NK1) (AID 2283309)).
Procedure: as §1, with “NVS_GPCR_rNK1” for “NVS_GPCR_rmAdra2B”, “Rat submaxillary gland membranes” for “neuroglioma/blastoma hybrid cells”, “plate.NVS_GPCR_rNK1” for “plate.NVS_GPCR_rmAdra2B”, “NVS_GPCR_rNK1,” for “NVS_GPCR_rmAdra2B,”, “Tacr1.” for “Adra2b.”
as §2, with “The follow-up (secondary) screen tested active chemical-pairs in concentration series, as well as a few additional assays not tested in the primary screen, some selected negative inactives, and several cases re-run in the concentration series for confirmatory purposes.” left out

Sequence of rat Neurokinin-1 Receptor (NK1), Tacr1 (gene 24807) (P14600 whole entry, looked up): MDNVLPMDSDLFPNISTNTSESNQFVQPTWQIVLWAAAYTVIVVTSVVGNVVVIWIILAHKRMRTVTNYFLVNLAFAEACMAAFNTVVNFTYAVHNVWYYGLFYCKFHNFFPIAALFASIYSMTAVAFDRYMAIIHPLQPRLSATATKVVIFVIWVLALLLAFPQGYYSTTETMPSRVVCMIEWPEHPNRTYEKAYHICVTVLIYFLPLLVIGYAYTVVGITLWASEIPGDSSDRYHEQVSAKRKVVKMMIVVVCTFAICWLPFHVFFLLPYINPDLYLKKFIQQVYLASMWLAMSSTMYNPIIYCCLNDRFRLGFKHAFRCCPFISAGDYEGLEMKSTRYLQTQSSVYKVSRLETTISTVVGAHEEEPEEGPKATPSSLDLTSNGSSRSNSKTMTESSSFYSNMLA

SMILES	outcome	AC50
CCn1nc(C)c2c1C(=O)NCC(c1ccc(O)cc1)=N2	inactive	–
CCCOc1ccc(S(=O)(=O)N2CCN(CC)CC2)cc1-c1nc2c(CC)n(Cc3ccccn3)nc2c(=O)[nH]1	–	12.6 µM (active)
Cc1nccn1-c1ccc(Sc2cccc(C3(C(N)=O)CCOCC3)c2)cc1	–	25 µM (active)

Each molecule was assayed against rat Neurokinin-3 Receptor (NK3), Tacr3 (gene 24808) (UniProt P16177) (assay: NVS_GPCR_rNK3: NovaScreen (NVS) G Protein-Coupled Receptor Assay for rat Neurokinin-3 Receptor (NK3) (AID 2283310)).
Procedure: as §1, with “NVS_GPCR_rNK3” for “NVS_GPCR_rmAdra2B”, “Rat cortical membranes” for “neuroglioma/blastoma hybrid cells”, “2 hours” for “1 hour”, “plate.NVS_GPCR_rNK3” for “plate.NVS_GPCR_rmAdra2B”, “NVS_GPCR_rNK3,” for “NVS_GPCR_rmAdra2B,”, “Tacr3.” for “Adra2b.”
Binding assays used specific radioligands (tritiated, iodinated) with non-radioactive competitive displacement ligands in agonist or antagonist protocols (as indicated) and various reference compounds and inhibitors to titrate specific binding to receptors and transporters. Most enzyme assays (CYPs, kinases, phosphatases, proteases, HDACs) used recombinant protein and specific substrates (fluorescence mostly, some colorimetric and radioactive) and inhibitors, followed by a biochemical separation of substrate and product. All assays for the biochemical HTS were initially run in duplicate at a single concentration (10 uM for CYP450 assays and 25 uM for all others). Assay-chemical combinations meeting a pre-defined threshold (e.g., 30% inhibition and other criteria defined below) were then run in singleton concentration-response format with maximum concentration of 20 uM for CYPs and 50 uM for all others. Each assay was run with positive and negative controls, and concurrent controls on every plate. The follow-up (secondary) screen tested active chemical-pairs in concentration series, as well as a few additional assays not tested in the primary screen, some selected negative inactives, and several cases re-run in the concentration series for confirmatory purposes.

Sequence of rat Neurokinin-3 Receptor (NK3), Tacr3 (gene 24808) (P16177 whole entry, looked up): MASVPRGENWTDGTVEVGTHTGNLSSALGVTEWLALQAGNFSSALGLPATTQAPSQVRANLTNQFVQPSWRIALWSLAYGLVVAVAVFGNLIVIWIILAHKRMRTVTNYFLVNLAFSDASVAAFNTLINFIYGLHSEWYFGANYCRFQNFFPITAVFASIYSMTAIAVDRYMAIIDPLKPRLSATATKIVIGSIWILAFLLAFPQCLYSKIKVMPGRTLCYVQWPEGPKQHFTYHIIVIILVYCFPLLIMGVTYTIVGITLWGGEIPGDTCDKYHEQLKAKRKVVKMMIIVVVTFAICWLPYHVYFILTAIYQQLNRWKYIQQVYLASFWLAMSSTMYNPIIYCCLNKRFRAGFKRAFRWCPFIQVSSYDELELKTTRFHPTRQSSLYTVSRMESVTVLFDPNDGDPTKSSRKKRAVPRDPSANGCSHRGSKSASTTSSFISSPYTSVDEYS

SMILES	outcome
CCn1nc(C)c2c1C(=O)NCC(c1ccc(O)cc1)=N2	inactive
CCCCCCCCCC	inactive
CCCCN1C(=O)[C@@H]([C@H](O)C2CCCCC2)NC(=O)C12CCN(Cc1ccc(Oc3ccc(C(=O)O)cc3)cc1)CC2	inactive
OCC(CO)(CO)CO	inactive

The molecules below were run against rat Opioid Receptor, Non-selective Sodium (Na+) Binding, Oprm1 (gene 25601) (UniProt P33535) (assay: NVS_GPCR_rOpiate_NonSelectiveNa: NovaScreen (NVS) G Protein-Coupled Receptor Assay for rat Opioid Receptor, Non-selective Sodium (Na+) Binding (AID 2283311)).
Outline: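 Filtration radioligand binding on rat forebrain membrane preparations, read 1.5 h after dosing. Single-concentration 25 µM primary screen in duplicate, followed by singleton concentration series to 50 µM max for actives; DMSO baseline.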

Sequence of rat Opioid Receptor, Non-selective Sodium (Na+) Binding, Oprm1 (gene 25601) (P33535 whole entry, looked up): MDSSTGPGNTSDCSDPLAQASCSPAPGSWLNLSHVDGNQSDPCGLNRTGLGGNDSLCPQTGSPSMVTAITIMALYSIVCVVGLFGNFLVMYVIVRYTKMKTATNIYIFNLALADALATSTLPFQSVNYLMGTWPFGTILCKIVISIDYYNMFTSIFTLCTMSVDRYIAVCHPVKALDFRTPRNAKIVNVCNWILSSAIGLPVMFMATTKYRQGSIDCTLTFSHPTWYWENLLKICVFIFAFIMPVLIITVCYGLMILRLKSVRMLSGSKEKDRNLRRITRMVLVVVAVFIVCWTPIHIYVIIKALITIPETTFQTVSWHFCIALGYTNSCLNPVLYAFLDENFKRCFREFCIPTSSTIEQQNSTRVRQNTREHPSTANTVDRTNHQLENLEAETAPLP

SMILES	outcome	AC50
OC(Cn1cncn1)(Cn1cncn1)c1ccc(F)cc1F	inactive	–
c1ccc(C(O[C@@H]2CCCN(CCc3ccc4c(c3)OCO4)C2)c2ccccc2)cc1	–	6.18 µM (active)
Cc1nccn1-c1ccc(Sc2cccc(C3(C(N)=O)CCOCC3)c2)cc1	inactive	–
CCN(CC)C(=S)SSC(=S)N(CC)CC	inactive	–
COc1cc(C(C)C)c2c(c1)S(=O)(=O)N(COc1cc(=O)n3cccc(OCCN4CCCCC4)c3n1)C2=O	–	8.62 µM (active)
C=CCc1cc(S(=O)(=O)c2ccc(O)c(CC=C)c2)ccc1O	–	16.1 µM (active)

These molecules were tested against rat Somatostatin Receptor (SST), Sstr1 (gene 25033) (UniProt P28646) (assay: NVS_GPCR_rSST: NovaScreen (NVS) G Protein-Coupled Receptor Assay for rat Somatostatin Receptor (SST) (AID 2283314)).
Outline: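 Single-concentration duplicate screen (25 uM), then concentration-response up to 50 uM for chemicals passing a threshold such as 30% inhibition. Membranes came from rat forebrain. Binding was measured 1 h post-dose by filter radiodetection and scintillation, relative to DMSO.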

Sequence of rat Somatostatin Receptor (SST), Sstr1 (gene 25033) (P28646 whole entry, looked up): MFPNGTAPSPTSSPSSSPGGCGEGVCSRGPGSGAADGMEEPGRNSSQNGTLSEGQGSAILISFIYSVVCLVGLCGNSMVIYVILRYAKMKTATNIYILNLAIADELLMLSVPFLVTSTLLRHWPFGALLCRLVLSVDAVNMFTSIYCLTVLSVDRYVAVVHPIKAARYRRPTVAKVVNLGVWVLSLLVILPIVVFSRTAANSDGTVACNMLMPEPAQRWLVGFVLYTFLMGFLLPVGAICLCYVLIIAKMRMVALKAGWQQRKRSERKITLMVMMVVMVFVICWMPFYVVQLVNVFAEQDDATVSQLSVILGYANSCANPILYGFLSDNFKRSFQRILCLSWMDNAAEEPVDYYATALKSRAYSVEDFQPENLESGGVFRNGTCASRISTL

SMILES	AC50	outcome
c1ccc(C(O[C@@H]2CCCN(CCc3ccc4c(c3)OCO4)C2)c2ccccc2)cc1	14.6 µM (active)	–
CCCCCCCCCC	2.19 µM (active)	–
CCCCCCCC1CCC(=O)O1 (stereo unspecified)	–	inactive

The molecules below were run against rat Neonicotinoid receptor (NNR), Chrna7 (gene 25302) (UniProt Q05941) (assay: NVS_LGIC_rNNR_BungSens: NovaScreen (NVS) Ligand-Gated Ion Channel Assay for rat Neonicotinoid receptor (NNR) (AID 2283315)).
Outline: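 Rat cortical membrane preparation incubated 2.5 h with tritiated or iodinated radioligand and test chemical. Bound radioactivity was filtered and counted by scintillation, and displacement was analysed against DMSO.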

Sequence of rat Neonicotinoid receptor (NNR), Chrna7 (gene 25302) (Q05941 whole entry, looked up): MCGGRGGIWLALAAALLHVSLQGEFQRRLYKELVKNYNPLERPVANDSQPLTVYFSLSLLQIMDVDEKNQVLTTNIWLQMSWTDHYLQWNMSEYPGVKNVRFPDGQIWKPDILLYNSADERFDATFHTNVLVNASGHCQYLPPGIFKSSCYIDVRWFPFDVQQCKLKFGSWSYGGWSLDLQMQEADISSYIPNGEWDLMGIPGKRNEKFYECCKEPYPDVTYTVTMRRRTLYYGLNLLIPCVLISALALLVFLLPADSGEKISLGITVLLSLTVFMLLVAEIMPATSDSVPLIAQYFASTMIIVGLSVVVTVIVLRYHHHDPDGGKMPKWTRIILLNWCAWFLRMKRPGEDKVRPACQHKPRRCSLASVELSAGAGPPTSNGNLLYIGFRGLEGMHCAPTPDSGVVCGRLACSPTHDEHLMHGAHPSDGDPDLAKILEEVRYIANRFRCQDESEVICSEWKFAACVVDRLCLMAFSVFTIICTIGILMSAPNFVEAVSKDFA

SMILES	outcome
c1ccc(C(O[C@@H]2CCCN(CCc3ccc4c(c3)OCO4)C2)c2ccccc2)cc1	inactive
CCCCCCCCCC	inactive
COc1cc(C(C)C)c2c(c1)S(=O)(=O)N(COc1cc(=O)n3cccc(OCCN4CCCCC4)c3n1)C2=O	inactive
